Rab9 promoter act – qHTS Assay for Rab9 Promoter Activators | Huh7 Rab9 promoter-luciferase reporter, luminescence, 24 h | 320,000 compounds, 2.8% hits | Potency, µM (doses to about 9.22 µM), inactives show top-dose activation, negative = inhibition, hits mostly activators; further: % of control where 0% means no effect; nearly all actives have a fitted effect of over 60% in size
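Luminescence read-out: Huh7 cells stably expressing Rab9-luciferase, treated 24 h with compound at 37 °C, then lysed with luciferase reagent for 10 min at ambient before reading.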
SMN2 splice enh – qHTS Assay for Enhancers of SMN2 Splice Variant Expression; HEK293 SMN2-luciferase splicing reporter, luminescence, 30-36 h; Potency, µM (top dose mostly 46.1 µM), for the others: at the highest dose activity change, positive = activation, most hits filed as activators; 210,000 compounds, 2.8% hits; AID 1458, 2008; further: % of control where 0% means no effect; nearly all actives have a fitted effect of over 55% in size
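HEK293 cells carry an SMN2 […]–luciferase reporter in which exon 7 inclusion puts luciferase in frame. Cells were plated 10-12 h before compound addition, then incubated 30-36 h at 37C. ONE-Glo luminescence was read; sodium butyrate at 4.5 mM final served as control.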
NPC1 promoter act – qHTS Assay for NPC1 Promoter Activators. AID 485313, 2010. 320,000 compounds, 2.4% hits. Potency, µM (highest dose often 9.22 µM), for inactives: top-dose activation, actives largely listed as activators. Huh7 NPC1 promoter luciferase reporter, 24 h; further: % of control where 0% means no effect; nearly all actives have a fitted effect of over 60% in size
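In 1536-well qHTS, Huh7 cells harboring an NPC1 promoter–luciferase construct received compound for 24 h; activation was quantified by luminescence following luciferase reagent addition.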
FLuc counter – qHTS profiling assay for firefly luciferase inhibitor/activator using purifed enzyme and Km concentrations of substrates (counterscreen for miR-21 project); Luciferin 4-monooxygenase (Photinus pyralis), P08659; purified FLuc, Km substrates, luminescence inhibition; Potency, µM (series often up to 57.5 µM), for the others: at the highest dose activity change, negative = inhibition, usual class: inhibitors; 360,000 compounds, 6.9% hits; AID 588342, 2011;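 further: plate controls were vehicle for no effect and reference inhibitor for full effect; nearly all actives have a fitted effect of over 55% in size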
Target sequence (P08659 whole entry, looked up): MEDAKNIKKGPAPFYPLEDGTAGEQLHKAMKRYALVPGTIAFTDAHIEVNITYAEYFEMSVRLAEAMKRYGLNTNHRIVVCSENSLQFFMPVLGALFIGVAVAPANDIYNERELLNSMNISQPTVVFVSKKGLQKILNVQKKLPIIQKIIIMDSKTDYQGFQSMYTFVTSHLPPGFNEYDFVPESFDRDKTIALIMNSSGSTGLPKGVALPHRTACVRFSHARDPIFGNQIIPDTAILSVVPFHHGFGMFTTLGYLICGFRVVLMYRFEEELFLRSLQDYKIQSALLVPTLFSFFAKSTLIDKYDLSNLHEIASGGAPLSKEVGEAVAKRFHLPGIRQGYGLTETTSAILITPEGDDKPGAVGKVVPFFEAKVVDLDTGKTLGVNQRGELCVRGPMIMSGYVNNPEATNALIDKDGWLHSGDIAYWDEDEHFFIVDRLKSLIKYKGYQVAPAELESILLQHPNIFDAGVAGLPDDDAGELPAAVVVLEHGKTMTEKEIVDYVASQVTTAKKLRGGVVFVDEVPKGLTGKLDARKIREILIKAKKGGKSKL
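Purified P. pyralis luciferase (10nM final) with 10uM D-luciferin and 10uM ATP (Km levels) in 50mM Tris acetate pH 7.5, 10mM Mg acetate, 0.01% Tween-20, 0.05% BSA; qHTS 6-point titration, ~60 µM downward; luminescence read.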
ELG1 genotox – qHTS screen for small molecules that induce genotoxicity in human embryonic kidney (HEK293T) cells expressing luciferase-tagged ELG1 | HEK293T ELG1-luciferase reporter, luminescence, 16 h | Potency, µM (series often up to 46 µM), for inactives: at the highest dose activity change, positive = activation, usual class: activators | 330,000 compounds, 1.3% hits; further: % of control where 0% means no effect; nearly all actives have a fitted effect of over 60% in size
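Reporter readout depends on ELG1 protein level, which increases with genetic stress. After 16 hr compound exposure at 37 °C, luciferase activity was quantified using ONE-Glo.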
* marks the source's active call; other numbers are inactive results; u = inconclusive; x = not tested or not shown; [ ] = dose if it differs, or a comment. An excerpt weighted towards active compounds, which were near 7.4% of everything screened. The call rests on the fitted dose curve; in most records, active means well fitted curve in the direction sought with a large enough effect; inconclusive means small, poorly fitted or top-dose-only effect, or another doubt; inactive means no such curve, though single readings can be large; an effect the other way counts as inactive or inconclusive. Potency means the concentration at half of the fitted maximal effect.

SMILES | Rab9 promoter act | SMN2 splice enh | NPC1 promoter act | FLuc counter | ELG1 genotox
CSc1nnc(-c2ccc(F)cc2)o1 | 7% | -2% | -3% | -14% | 9%
COc1ccc(/C=C/C(=O)Nc2ccccc2C(=O)O)cc1OC | 0.89µM* | -26% | 1.4µM* | 0.15µM* | u
CCCCC(=O)Nc1ccc2oc(-c3ccncc3)nc2c1 | 4% | -6% | 2% | -20% | 18%
CCOc1cc(/C=C2\C(=O)N(CCC#N)N=C2C)ccc1OCC(N)=O | -8% | 27% | -1% | -14% | 2%
C1CCc2c(nc3nnnn3c2NCC2CC2)C1 | -3% | x | -2% | -2% | 6%
CCOC(=O)CNc1c(-c2ccc(Cl)cc2)nc2cnccn12 | 1% | 4% | -1% | -14% | 0%
Cc1cc(C)c(NC(=O)CSc2nccn2Cc2ccco2)c(C)c1 | x | x | x | 17µM* | x
O=C1CC(c2cccs2)Sc2nc3ccccc3n21 (configuration not stated) | 0% | u | -3% | 3.4µM* | u
CC1=C(C(=O)Nc2ccc(CC(=O)NCc3ccc(OC(C)C)cc3)cc2)SCCO1 | 12% | x | u | 2.7µM* | 9.2µM*
CCCCNC(=O)C1CCN(c2nc3ccc(C)cc3[nH]2)CC1 | x | x | x | -2% | x
CCn1cc(CNC(=O)C2CCC(=O)N(Cc3ccc(Cl)cc3)C2)cn1 (configuration not stated) | -3% | x | -3% | -1% | 1%
Cc1ccc(CN2CC(C(=O)N3CCN(c4ccccc4O)CC3)CC2=O)cc1 (configuration not stated) | 1% | x | -1% | 5% | -14%
COc1ccc(-c2cnn3c(N)c(S(=O)(=O)C(C)(C)C)cnc23)cc1 | 9% | -11% | 9% | u | -4%
COc1ccc(C(=O)/C=C/c2cn(CC(O)CN3CCOCC3)c3ccccc23)cc1 (configuration not stated) | 1% | -51% | 10% | 15µM* | -7%
CNC(=O)C1CC(=O)N(c2ccc(OCC(=O)NCc3ccccc3)cc2)C1 (configuration not stated) | 9% | x | 6% | -4% | 5%
Cc1ccccc1Nc1nc(N)nc(-c2oc3ccccc3c2C)n1 | 2.2µM* | x | u | 21µM* | u
CCc1nn2c(=O)cc(COC(=O)c3ccc(NC(=O)CCc4ccccc4)cc3)nc2s1 | x | x | x | 0% | x
C=CCn1c2ccccc2c(=O)c2cc(C#CC3(O)CCCCC3)ccc21 | 0.71µM* | x | 1.3µM* | 0.76µM* | u
O=C(Nc1ccc(OC(F)(F)F)cc1)c1ccc2ccccc2n1 | 6% | -43% | 1% | u | 1%
CCOC(=O)c1c(C)nc(C)c(C(=O)OCC)c1-c1cccc(N)c1 | -1% | 22µM* | -10% | -2% | -8%
CC(=O)Nc1ccc(NC(=O)c2sc(-c3ccccc3)nc2C)cc1 | -1% | x | -5% | u | -3%
COc1ccc(C(=O)Oc2ccc3c(c2)OCO3)cc1OC | 3% | 4% | 3% | 24µM* | 11%
O=C(Nc1ccc(Cl)cc1Cl)c1csc(-c2cccnc2)n1 | u | x | 2.8µM* | u | 13%
C/C(=N\NC(=O)c1cnccn1)c1ccc([N+](=O)[O-])cc1 | 14% | x | 0% | -11% | -1%
Cc1nc(NC(=O)c2ccc(OCC(C)C)cc2)sc1Cc1ccc2c(c1)OCO2 | u | -21% | 18% | 21µM* | -3%
SMILES | Rab9 promoter act | SMN2 splice enh | NPC1 promoter act | FLuc counter | ELG1 genotox
COc1ccccc1C(=O)N(C)c1nnc(-c2ccccc2)s1 | u | x | 3.5µM* | 19µM* | 5%
COc1ncccc1-c1nnn(-c2ccc(C)cc2)n1 | 3.2µM* | x | 3.2µM* | 4.3µM* | 9.2µM*
COc1ccc(NC(=O)C2CCCN(c3ncccn3)C2)cc1 (configuration not stated) | 2.8µM* | x | u | 17µM* | u
CC(C)CC(NC(=O)C1CCC(C)CC1)C(=O)Nc1ccccc1F (configuration not stated) | -4% | x | -42% | 0% | 6%
COc1ccccc1NC(=O)Nc1ccc(N2CCOCC2)cc1 | u | 112% | u | 17µM* | u
CC(=O)Nc1ccc(-c2csc(N/N=C\c3ccncc3)n2)cc1 | 15% | x | 18% | 7.6µM* | -6%
CCc1ccc(S(=O)(=O)Nc2ccc3c(c2)sc(=O)n3C)cc1 | x | x | x | -3% | x
COc1cccc(N=Cc2c(O)c3ccccc3oc2=O)c1 | 6% | x | 0% | 1.9µM* | 0%
Cn1ccnc1SCC(=O)Nc1cccc(C(F)(F)F)c1 | 14% | -8% | 12% | 2%[2.3 µM] | 9%
CCC1Oc2ccc(Cl)cc2N(CC(=O)NCCc2ccc(Cl)cc2)C1=O (configuration not stated) | x | x | x | 5% | x
Clc1cccc(Nc2ncnc3c2nc2n3CCCCC2)c1 | x | x | x | 6.7µM* | x
COc1ccc(NC(=O)c2cc(S(=O)(=O)N3CCCCCC3)cn2C)cc1Cl | x | x | x | -2% | x
CC(=O)c1c(C)nn(-c2ccccc2)c1C | -6% | x | -1% | 2% | 0%
Cc1ccc(N=C2CCCN2Cc2ccccc2)c(C#N)c1 | 13% | -3% | 3% | 24µM* | -1%
Cc1ccc(CNC(=O)C2CCCN(S(=O)(=O)c3ccc(-n4cnnn4)cc3)C2)cc1 (configuration not stated) | 3% | x | -7% | 4% | -1%
CCN(CC)CCNC(=O)Cn1nc(C)c2c(C)n(-c3ccccc3)nc2c1=O | x | x | x | 3% | x
O=C(Cn1c(=O)n(CC2CCCO2)c(=O)c2ccccc21)Nc1ccc(F)cc1F (configuration not stated) | x | -9% | x | 4% | x
CCOc1ccc(CCNc2nc3ccccc3n3cnnc23)cc1OCC | -8% | x | -5% | -11% | 0%
CCOC(=O)c1cccc(NC(=O)c2cc3sccc3n2C)c1 | 0.89µM* | 14µM* | 0.35µM* | 24µM* | u
CCOc1ccc(-c2cc(CCCC(=O)NCCc3cc(OC)c(OC)c(OC)c3)no2)cc1 | x | -17% | x | 13µM* | x
CCn1nc(C)c(/C=N/NC(=O)c2ccoc2C)c1C | u | u | 1.6µM* | 12µM* | u
O=c1c(N2CCc3ccccc3C2)csc2ccc(F)cc12 | x | x | x | 6µM* | x
CCOCC(=O)Nc1ccc(OCc2ccccc2)cc1 | u | u | 20% | 17µM* | u
O=C(O)COc1ccc(OCCNC[C@H](O)COc2ccccc2)cc1 | x | 2% | x | x | x
CC(=O)Nc1ccc(NC(=O)c2ccc(CSc3ccccc3)o2)cc1 | -3% | -48% | -2% | -5% | -5%
COc1ccc2c(c1)CC/C(=C\C=C\c1ccccc1OC)C2=O | u | 11µM* | u | 2.1µM* | 9%

Source: PubChem BioAssay
